# Screens from PubChem BioAssay.
# In the library only some 19% were active in any assay of this set; here they are far more common.
# DT40 TDP1 no CPT = qHTS for Inhibitors of human tyrosyl-DNA phosphodiesterase 1 (TDP1): qHTS in cells in absence of CPT; DT40 Tdp1-/- hTDP1 cells, no CPT, ATP luminescence, 48 h; Potency, µM (highest dose often 46.2 µM), for inactives: top-dose activity change, negative = growth inhibition, most hits filed as inhibitors; 420,000 compounds, 15% hits; also: nearly all actives have a fitted effect of over 55% in size
#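 Compound effects on proliferation are scored in DT40 Tdp1-/-;hTDP1 cells in the absence of CPT. ATP levels (CellTiter-Glo luminescence) are recorded after a ≥48 hr, 37 °C incubation.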
# KB-V1 MDR tox = KB-V1 MDR subline cytotoxicity; Potency, µM (series often up to 46.1 µM), most hits filed as cytotoxic; KB-V1 MDR cells viability, CellTiter-Glo, 72 h; 400,000 compounds, 3.4% hits; AID 1347076; also: nearly all actives have a fitted effect of over 60% in size
#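 Drug-selected KB-V1 cells, grown in DMEM lacking phenol red with 10% FBS, receive compound titrations; after three days at 37 degrees C, surviving cell ATP is quantified by CellTiter-Glo luminescence and responses normalized and curve-fitted.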
# HT1080NT lethal = kills 2HG-producing HT-1080-NT fibrosarcoma cells | HT-1080-NT fibrosarcoma viability, CellTiter-Glo ATP luminescence, 48 h | Potency, µM (titrated, usually from 46.1 µM), for inactives: at the top dose activity, negative = less viability, usual class: cytotoxic | 360,000 compounds, 1.6% hits | AID 686970;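 also: NT is the 2HG producing partner of a matched IDH1 knockdown line; 0% = DMSO-treated cells and -100% = media-only wells without cells; nearly all actives have a fitted effect of over 55% in size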
#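 A 48-hour cytotoxicity screen used HT-1080-NT cells plated 2 hours before compound delivery. ATP-based CellTiter-Glo luminescence measured viability, normalized to DMSO and no-cell controls.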
# HT1080 IDH1KD tx = kills HT-1080 cells with IDH1 knockdown. 360,000 compounds, 2% hits. AID 686971. HT-1080 IDH1 knockdown viability, ATP luminescence, 48 h. Potency, µM (doses to about 46.1 µM), for inactives: top-dose activity, negative = toxicity, usual class: cytotoxic;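 also: 0% = DMSO wells and -100% = cell-free medium wells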
#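 Knockdown cells (IDH1KD HT-1080) received compounds 2 h after plating at 750 cells/well and were kept 48 h at 37 °C in 5% FBS RPMI. A CellTiter-Glo luminescence read gave % activity for curve fitting.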
# TDP1 cell CPT = DT40-hTDP1 cell growth loss with CPT; chicken DT40 Tdp1-/-;hTDP1 cells + 20 nM CPT, ATP luminescence, 48 h; Potency, µM (series often up to 46.2 µM), without a hit: at the top dose activity change, negative = growth inhibition, usual class: inhibitors; 420,000 compounds, 12% hits; AID 686979; also: nearly all actives have a fitted effect of over 55% in size
#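 Chicken DT40 Tdp1-/- cells complemented with human TDP1, 400 cells/well, exposed to compounds plus 20 nM camptothecin for at least 48 h at 37 C; viability read as ATP content by CellTiter-Glo luminescence.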
# KB-3-1 tox = KB-3-1 parental cell cytotoxicity. AID 1347075. Potency, µM (doses to about 46.1 µM), most hits filed as cytotoxic. KB-3-1 viability, CellTiter-Glo ATP luminescence, 72 h. 400,000 compounds, 1.4% hits; also: nearly all actives have a fitted effect of over 60% in size
#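 Cytotoxicity measured as CellTiter-Glo luminescence after 72 h at 37 C. Compound titrations were pinned onto drug-naive KB-3-1 parental adenocarcinoma cells grown in DMEM with 10% FBS, and normalized data fitted to concentration-response curves.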
# * = called active by the depositor; i = inactive; u = inconclusive; x = not tested or not shown; [ ] = another dose, or the depositor's remark. Calls follow the shape of the dose curve; as a rule, active = well fitted curve in the direction sought with a large enough effect; inconclusive = small, poorly fitted or top-dose-only effect, or another doubt; inactive = no such curve, though single readings can be large; an effect the other way counts as inactive or inconclusive. Unless noted, % is scaled to controls: 0 for no effect and ±100 for the full control effect; potency is read from the fitted curve at half-maximal effect.
SMILES,DT40 TDP1 no CPT,KB-V1 MDR tox,HT1080NT lethal,HT1080 IDH1KD tx,TDP1 cell CPT,KB-3-1 tox
CCOC(=O)Cn1c(=NC(=O)C(C)C)sc2c(C)cc(C)cc21,15µM*,i,-18%,-5%,u,i
COc1ccc(C(=O)NCCCCCCNC(=O)c2ccc(OC)cc2)cc1,-20%,i,-17%,-14%,-2%,i
COc1cccc(Cn2c(CNC(=O)c3cc([N+](=O)[O-])ccc3Cl)nc3cccnc32)c1,u,x,x,x,16µM*,x
CN1CCN(c2ccc(-c3cc(NC=O)c4ncc(-c5ccccc5)n4c3)cc2)CC1,16µM*,23µM*,u,u,21µM*,i
Cc1ccccc1CSc1cn(CCNC(=O)c2cccs2)c2ccccc12,u,u,x,x,23µM*,u
O=C(NCc1csc(-c2cccs2)n1)Nc1ccc(C(F)(F)F)cc1,u,i,5%,-2%,6%,i
CCOC(=O)c1c(C)n(C)c2cc(Br)c(OC)cc12,-3%,u,6%,6%,-5%,i
CCC(C(=O)NC1CCCCC1)n1c(SCc2cccc(F)c2)nc2ccncc21 (stereo not drawn),u,i,u,5%,u,i
OCCN1CCN(c2ncnc3c2c(-c2ccccc2)cn3-c2ccc(F)cc2)CC1,26µM*,i,u,18µM*,u,i
C=CCn1c(SCC(=O)N2CCOCC2)nc2sc3c(c2c1=O)CCCC3,18µM*,i,-13%,-18%,u,i
COCCOC(=O)C1=C(C)NC(=O)NC1c1ccc(-c2cc(Cl)ccc2Cl)o1 (stereo not drawn),-19%,i,-13%,-21%,-12%,i
Cc1cccc2c(C(=O)N3CCN(C(=O)c4ccco4)CC3)cc(-c3cccc(Br)c3)nc12,u,9.2µM*,u,18µM*,u,u
COC(=O)C(C)N1C(=O)S/C(=C/c2cc(C)n(C(C)C)c2C)C1=O (stereo not drawn),u,4.1µM*,1%,-4%,16µM*,u
CCc1cccc2[nH]c3cc([N+](=O)[O-])ccc3c12,u,13µM*,-11%,-22%,-2%,u
Cc1ccc(-c2nnc(Nc3ccc(OCC(N)=O)cc3)c3ccccc23)cc1S(=O)(=O)N(C)C,u,i,x,x,u,u
CCOc1ccc(-c2nc(Cn3c(=O)cc(C)c4c(C)nn(-c5ccc(C)cc5)c43)c(C)o2)cc1,1%,i,x,x,-17%,i
Cc1ccc(-c2c[nH]c(=S)n2-c2ccccc2)cc1,-20%,i,-8%,1%,u,i
O=[N+]([O-])c1cccc(-c2c(-c3ccccc3)ncc3cc(F)ccc23)c1,21µM*,i,0%,-13%,8.2µM*,u
COc1ccccc1N1CCN(C(=O)c2cc3c(=O)n(C)c4ccccc4c3n2C)CC1,23µM*,i,1%,0%,23µM*,i
Cn1nc(C(F)(F)F)c(C#N)c1N1CCN(c2ccccn2)CC1,u,i,4%,7%,-23%,i
COC(=O)c1cnc(Oc2ccc(NC(=O)NC(=O)c3c(F)cccc3Cl)cc2)cc1C(F)(F)F,4.1µM*,u,u,u,3.3µM*,u
OC(Cc1ccnc2ccccc12)C(Cl)(Cl)Cl (stereo not drawn),10µM*,i,-11%,-2%,u,i
CCOc1ccc2[nH]c(=O)c(CN(CCc3ccccc3)C(=O)N3CCOCC3)cc2c1,u,15µM*,8%,-1%,u,i
O=C(C1CCCN(c2ncnc3c2nc2n3CCCCC2)C1)N1CCCCC1 (stereo not drawn),u,i,1%,5%,u,i
COC(=O)c1cccc(F)c1C(=O)c1cccc2ccccc12,3%,i,-20%,0%,8%,i
SMILES,DT40 TDP1 no CPT,KB-V1 MDR tox,HT1080NT lethal,HT1080 IDH1KD tx,TDP1 cell CPT,KB-3-1 tox
CN1CC(O)(C(O)C(O)C(O)CO)SC1=S (stereo not drawn),4%,i,3%,5%,4%,i
CC(=O)c1ccc(NC(=O)CN2C(=O)NC(C)(C3CCCCC3)C2=O)cc1 (stereo not drawn),9%,i,-2%,-2%,-6%,i
c1ccc(-c2cc(N3CCOCC3)nc3ccccc23)cc1,u,21µM*,-12%,u,u,i
COc1ccc(C(=O)OCC(=O)NCC2CCCCC2)cc1F,-26%,i,-21%,-10%,u,i
Cc1cc(C)c(NC(=O)C(=O)NCC(c2cccnc2)N2CCN(Cc3ccccc3)CC2)c(C)c1 (stereo not drawn),5.8µM*,i,x,x,12µM*,i
O=C(O)c1ccc(NS(=O)(=O)c2ccc(Cl)c(C(=O)Nc3ccccc3[N+](=O)[O-])c2)cc1,1%,i,8%,5%,-4%,i
O=C(c1ccc2c(c1)N(Cc1ccc(Cl)cc1)C(=O)c1ccccc1S2=O)N1CCOCC1 (stereo not drawn),u,i,x,x,u,i
COC(=O)c1cccc(NC(=O)Nc2ccc(Cl)c(Cl)c2)c1,u,15µM*,u,u,18µM*,i
COc1cccc(C(=O)Nc2nc(-c3ccncc3)cs2)c1,u,i,19%,17%,-9%,i
C[C@]1(C(=O)NCc2cc(F)cc(C(F)(F)F)c2)C=C[C@@H](Cc2ccccc2)N1C(=O)c1ccccc1,u,u,u,-11%,16µM*,i
CCC(NC(=O)CNC(=O)c1ccc2c(c1)OCO2)c1ccc(Br)cc1 (stereo not drawn),-27%,i,4%,3%,-28%,i
COc1ccc(-c2ccc3ccccc3n2)cc1OC,u,u,-16%,-1%,4%,i
C[C@@H](O)CNC(=O)c1[nH]cnc1C(=O)Nc1ccc(CNC(=O)OC(C)(C)C)cc1,u,i,-7%,-7%,u,i
OC(CN1CCCCC1)Cn1c2ccc(Cl)cc2c2cc(Cl)ccc21 (stereo not drawn),15µM*,u,21µM*,u,u,u
CCN(CCCNC(=O)c1cc2cc3ccc(OC)cc3nc2s1)c1ccccc1,21µM*,x,x,x,16µM*,x
CC(=O)Nc1cccc(-c2cc(NC(C)=O)c3ncc(-c4ccc(C(C)=O)cc4)n3c2)c1,7.3µM*,i,-22%,-25%,5.2µM*,i
CC(=O)Nc1ccc(S(=O)(=O)NCCc2csc3nc(-c4cccc(C)c4)nn23)cc1,21µM*,x,x,x,u,x
